# Experimental data from PubChem BioAssay (NCI).
# The panel holds about 79,000 compounds, 15% with a hit somewhere; the sample as a whole holds those more often. Values without a mark were called inactive. The source made the active and inactive calls. Rule as the data show it: active = growth inhibition above about 70%; inactive = the rest.
# Key:
# [1] = NCI Yeast Anticancer Drug Screen. Data for the wt1 strain (AID 149);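 also: 0% = growth of vehicle-treated wt1 cultures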; details: S. cerevisiae wt1 strain (SPY 50644) growth inhibition, hits give high values
# Procedure, shortened: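 Readout: yeast growth inhibition, normalised to vehicle controls, in the wt1 strain exposed to test compounds.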
# [2] = NCI Yeast Anticancer Drug Screen. Data for the rad50EPP+ strain (AID 151);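 also: 0% = growth of vehicle-treated control cultures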; details: S. cerevisiae rad50 mutant strain, hits give high values
# Procedure, shortened: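 Compounds were applied to the rad50EPP+ yeast strain, which bears a defined DNA repair alteration, and growth inhibition was determined relative to vehicle-treated cultures.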
# [3] = NCI Yeast Anticancer Drug Screen. Data for the mgt1 strain (AID 153); details: S. cerevisiae mgt1 mutant growth inhibition, hits give high values
# Procedure, shortened: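 Strain: mgt1 yeast, one of a set carrying defined DNA damage repair or cell cycle control alterations. Compound-treated growth compared with vehicle.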
# [4] = NCI Yeast Anticancer Drug Screen. Data for the rad50 strain (AID 155);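 also: 0% = growth of vehicle-only cultures of the same strain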; details: S. cerevisiae rad50 strain growth inhibition, hits give high values
# Procedure, shortened: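 Compounds were tested on a yeast strain with an engineered DNA damage repair alteration; the reported value is growth inhibition normalised to vehicle treatment.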
# [5] = NCI Yeast Anticancer Drug Screen. Data for the mec2-1 strain (AID 157); details: S. cerevisiae mec2-1 strain, hits give high values
# Procedure, shortened: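 Strain: mec2-1 (DNA repair/cell cycle alteration). Compound exposure, then growth measured; inhibition expressed relative to vehicle.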
# [6] = NCI Yeast Anticancer Drug Screen. Data for the rad14 strain (AID 159);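 also: 0% = growth of vehicle-treated control cultures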; details: S. cerevisiae rad14 strain growth inhibition, hits give high values
# Procedure, shortened: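 Compound-treated yeast with a defined DNA-repair lesion; growth inhibition normalised to vehicle-treated cultures.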
# [7] = NCI Yeast Anticancer Drug Screen. Data for the sgs1 mgt1 strain (AID 161);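 also: 0% = growth of cultures given vehicle only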; details: S. cerevisiae sgs1 mgt1 strain, hits give high values
# Procedure, shortened: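 Test agents were incubated with a DNA-repair-mutant yeast strain. Growth was then read and compared against vehicle-treated controls.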
# [8] = NCI Yeast Anticancer Drug Screen. Data for the CLN2oe strain (AID 163);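 also: 0% = growth of vehicle-only control cultures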; details: S. cerevisiae CLN2oe strain, hits give high values
# Procedure, shortened: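 Growth of a genetically modified yeast strain is measured after compound exposure and compared with cultures given vehicle alone.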
# [9] = NCI Yeast Anticancer Drug Screen. Data for the cln2 rad14 strain (AID 165);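 also: 0% = growth equal to vehicle treated cultures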; details: S. cerevisiae cln2 rad14 strain, hits give high values
# Procedure, shortened: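 Compounds are applied to the cln2 rad14 yeast strain, and growth is then compared with that of vehicle-treated cultures to give inhibition.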
# [10] = NCI Yeast Anticancer Drug Screen. Data for the bub3 strain (AID 167); details: S. cerevisiae bub3 mutant strain, hits give high values
# Procedure, shortened: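 Growth of a checkpoint-deficient yeast mutant is measured after compound exposure. Values represent inhibition relative to vehicle.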
# [11] = NCI Yeast Anticancer Drug Screen. Data for the wt2 strain (AID 169);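 also: 0% = growth of vehicle-treated yeast cultures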; details: S. cerevisiae wt2 strain growth inhibition, hits give high values
# Procedure, shortened: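 This strain belongs to a panel of yeast strains with defined genetic alterations in DNA damage repair or cell cycle control. Compounds are applied, and growth inhibition is measured against vehicle-treated cultures.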
# [12] = NCI Yeast Anticancer Drug Screen. Data for the mlh1 strain (AID 171);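 also: 0% = growth of vehicle-treated control cultures of the same strain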; details: S. cerevisiae mlh1 strain growth inhibition, hits give high values
# Procedure, shortened: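 Growth of the mutant yeast strain after compound exposure, expressed as inhibition relative to vehicle-only controls.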
# [13] = NCI Yeast Anticancer Drug Screen. Data for the sgs1 strain (AID 173);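 also: 0% = growth of vehicle-only control cultures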; details: S. cerevisiae sgs1 mutant, hits give high values
# Procedure, shortened: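 Growth of a yeast strain bearing a defined genetic alteration is measured after compound treatment. Inhibition is expressed relative to vehicle-only controls.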
# [14] = NCI Yeast Anticancer Drug Screen. Data for the mlh1 rad18 strain (AID 175); details: S. cerevisiae mlh1 rad18 strain growth inhibition, hits give high values
# Procedure, shortened: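 Read-out is yeast growth inhibition, calculated against vehicle-only controls. The compound was applied to a strain engineered with DNA damage repair alterations.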
# [15] = NCI Yeast Anticancer Drug Screen. Data for the rad18 strain (AID 177); details: S. cerevisiae rad18 mutant growth inhibition, hits give high values
# Procedure, shortened: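 Growth of the mutant yeast strain after compound exposure, normalised to vehicle-only cultures.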
# [16] = at 5.0 µM (retest, dose inferred, filed as 0.5)
# [17] = at 50.0 µM (retest, dose inferred, filed as 5.0)
compound,measurement,setting,value
N#C/C(=C1C=C/C(=N\O)C(Cl)=C\1)c1ccccc1,growth inhibition,[1]; at 1.2 µM,-2%
same,growth inhibition,[1]; at 3.7 µM,-5%
same,growth inhibition,[1]; at 11.0 µM,2%
same,growth inhibition,[1]; at 33.0 µM,0%
same,growth inhibition,[1]; at 100.0 µM,3%
same,growth inhibition,[2]; at 1.2 µM,2%
same,growth inhibition,[2]; at 3.7 µM,16%
same,growth inhibition,[2]; at 11.0 µM,26%
same,growth inhibition,[2]; at 33.0 µM,21%
same,growth inhibition,[2]; at 100.0 µM,24%
same,growth inhibition,[3]; at 1.2 µM,-3%
same,growth inhibition,[3]; at 3.7 µM,1%
same,growth inhibition,[3]; at 11.0 µM,3%
same,growth inhibition,[3]; at 33.0 µM,5%
same,growth inhibition,[3]; at 100.0 µM,10%
same,growth inhibition,[4]; at 1.2 µM,0%
same,growth inhibition,[4]; at 3.7 µM,3%
same,growth inhibition,[4]; [16],24%
same,growth inhibition,[4]; at 11.0 µM,8%
same,growth inhibition,[4]; at 33.0 µM,13%
same,growth inhibition,[4]; [17],76% (active)
same,growth inhibition,[4]; at 50.0 µM,55.8%
same,growth inhibition,[4]; at 100.0 µM,14%
same,growth inhibition,[5]; at 1.2 µM,-1%
same,growth inhibition,[5]; at 3.7 µM,0%
same,growth inhibition,[5]; [16],-11%
same,growth inhibition,[5]; at 11.0 µM,2%
same,growth inhibition,[5]; at 33.0 µM,5%
same,growth inhibition,[5]; [17],36%
same,growth inhibition,[5]; at 50.0 µM,43%
same,growth inhibition,[5]; at 100.0 µM,14%
same,growth inhibition,[6]; at 1.2 µM,2%
same,growth inhibition,[6]; at 3.7 µM,8%
same,growth inhibition,[6]; at 11.0 µM,15%
same,growth inhibition,[6]; at 33.0 µM,17%
same,growth inhibition,[6]; at 100.0 µM,26%
same,growth inhibition,[7]; [16],52%
same,growth inhibition,[7]; [17],85% (active)
same,growth inhibition,[7]; at 50.0 µM,40.1%
same,growth inhibition,[8]; at 1.2 µM,2%
same,growth inhibition,[8]; at 3.7 µM,3%
same,growth inhibition,[8]; at 11.0 µM,6%
same,growth inhibition,[8]; at 33.0 µM,15%
same,growth inhibition,[8]; at 100.0 µM,13%
same,growth inhibition,[9]; [16],12%
same,growth inhibition,[9]; [17],46%
same,growth inhibition,[9]; at 50.0 µM,-43.9%
same,growth inhibition,[10]; at 1.2 µM,-1%
same,growth inhibition,[10]; at 3.7 µM,2%
same,growth inhibition,[10]; [16],37%
same,growth inhibition,[10]; at 11.0 µM,4%
same,growth inhibition,[10]; at 33.0 µM,14%
same,growth inhibition,[10]; [17],71% (active)
same,growth inhibition,[10]; at 50.0 µM,72.7% (active)
same,growth inhibition,[10]; at 100.0 µM,16%
same,growth inhibition,[11]; at 1.2 µM,-13%
same,growth inhibition,[11]; at 3.7 µM,-11%
same,growth inhibition,[11]; at 11.0 µM,-9%
same,growth inhibition,[11]; at 33.0 µM,-9%
same,growth inhibition,[11]; at 100.0 µM,-1%
same,growth inhibition,[12]; at 1.2 µM,-4%
same,growth inhibition,[12]; at 3.7 µM,4%
same,growth inhibition,[12]; at 11.0 µM,7%
same,growth inhibition,[12]; at 33.0 µM,10%
same,growth inhibition,[12]; at 100.0 µM,23%
same,growth inhibition,[13]; at 1.2 µM,-3%
same,growth inhibition,[13]; at 3.7 µM,7%
same,growth inhibition,[13]; at 11.0 µM,6%
same,growth inhibition,[13]; at 33.0 µM,16%
same,growth inhibition,[13]; at 100.0 µM,33%
same,growth inhibition,[14]; [16],45%
same,growth inhibition,[14]; [17],87% (active)
same,growth inhibition,[14]; at 50.0 µM,80.7% (active)
same,growth inhibition,[15]; at 1.2 µM,-1%
same,growth inhibition,[15]; at 3.7 µM,1%
same,growth inhibition,[15]; at 11.0 µM,-2%
same,growth inhibition,[15]; at 33.0 µM,2%
same,growth inhibition,[15]; at 100.0 µM,13%
